{"source": "PubChem BioAssay (Tox21)", "note": "Where “and” joins values, the source holds several entries; their conditions need not be identical. Equal entries are not always repeated. Inconclusive results are not listed. Entries that show only a call come without a potency. Unmarked numbers belong to inactive results. Calls of active or inactive are those of the source. Calls come from the whole dose curve; as a rule, active = well fitted curve in the direction sought with a large enough effect in the repeat runs; inconclusive = weak or mixed curves; inactive = no such curve, though single readings can be large; an effect the other way counts as inactive or inconclusive."}
{"experiment": "qHTS assay to identify small molecule antagonists of the retinoic acid receptor (RAR) signaling pathway (AID 1159552; note: nearly all actives have a fitted effect of over 50% in size)", "settings": "C3RL4 RARE luciferase reporter, retinol-stimulated, 6 h; series mostly up to 92.4 µM; activity, negative = inhibition: at the top concentration", "procedure,_shortened": "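RARE-luc C3RL4 cells; cpds + 1 uM (final) retinol, 6 hr, 37 C/5% CO2; luciferase reagent, 30 min RT, luminescence readout. Inhibitors of retinol-driven signal scored.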"}
{"compound": "CCCCCCOC(=O)c1ccccc1C(=O)OCCCCCC", "Potency": "inactive"}
{"compound": "CCOP(=S)(OCC)O/N=C(\\C#N)c1ccccc1", "Potency": "inactive"}
{"compound": "Nc1cccnc1", "Potency": "inactive"}
{"compound": "O=C(NC(=O)c1c(F)cccc1F)Nc1ccc(Cl)cc1", "Potency": "inactive"}
{"compound": "NCc1cccnc1", "Potency": "inactive"}
{"compound": "CC(C)N(C(=O)SCC(Cl)=C(Cl)Cl)C(C)C", "Potency": "inactive"}
{"compound": "ClC1C(Cl)C(Cl)C(Cl)C(Cl)C1Cl", "note": "(configuration not stated)", "Potency": "inactive"}
{"compound": "CCOC(=O)C(C)OC(=O)c1cc(Oc2ccc(C(F)(F)F)cc2Cl)ccc1[N+](=O)[O-]", "note": "(configuration not stated)", "Potency": "inactive"}
{"compound": "COP(=S)(OC)Oc1cc(Cl)c(Cl)cc1Cl", "Potency": "inactive"}
{"compound": "O=Cc1ccco1", "Potency": "inactive"}
{"compound": "CCOc1cc(Oc2ccc(C(F)(F)F)cc2Cl)ccc1[N+](=O)[O-]", "Potency": "inactive"}
{"compound": "COC(=O)c1sccc1S(=O)(=O)NC(=O)Nc1nc(C)nc(OC)n1", "Potency": "inactive"}
{"compound": "CC(O)CCO", "note": "(configuration not stated)", "Potency": "inactive"}
{"compound": "CCCCOCCOP(=O)(OCCOCCCC)OCCOCCCC", "Potency": "inactive"}
{"compound": "O=P(O)(O)CCCl", "Potency": "inactive"}
{"compound": "C1=Cc2cccc3cccc1c23", "Potency": "inactive"}
{"compound": "CC(C)C(=O)OCC(C)(C)C(OC(=O)C(C)C)C(C)C", "note": "(configuration not stated)", "Potency": "inactive"}
{"compound": "N#CC(Br)Br", "Potency": "inactive"}
{"compound": "c1ccc(-c2cccc(-c3ccccc3)c2)cc1", "Potency": "inactive"}
{"compound": "N#CCCCl", "Potency": "inactive"}
{"compound": "CCCCCCCCOC(=O)c1ccccc1C(=O)OCCCCCCCC", "Potency": "inactive"}
{"compound": "CC1(C)C(C=C(Cl)Cl)C1C(=O)OC(C#N)c1cccc(Oc2ccccc2)c1", "note": "(configuration not stated)", "Potency": "inactive"}
{"compound": "CCCCC(CC)COC(=O)Cl", "note": "(configuration not stated)", "Potency": "inactive"}
{"compound": "CCCCCCCCCCCOC(=O)c1ccccc1C(=O)OCCCCCCCCCCC", "Potency": "inactive"}
{"experiment": "qHTS assay to identify small molecule agonists of the retinoic acid receptor (RAR) signaling pathway (AID 1159553); note: potency is the fitted concentration of half-maximal effect", "settings": "C3RL4 RARE luciferase reporter, agonist, 6 h; activation: at 73.3 µM (top of the series) unless noted", "procedure,_shortened": "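6 hr compound exposure (DMSO vehicle) of overnight-plated C3RL4 RARE-luc cells at 37 C; luminescence quantified after 30 min RT with luciferase reagent.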"}
{"compound": "CCCCCCOC(=O)c1ccccc1C(=O)OCCCCCC", "Potency": "inactive"}
{"compound": "CCOP(=S)(OCC)O/N=C(\\C#N)c1ccccc1", "activation": "-0.612%"}
{"compound": "Nc1cccnc1", "Potency": "inactive"}
{"compound": "NCc1cccnc1", "Potency": "inactive"}
{"compound": "CC(C)N(C(=O)SCC(Cl)=C(Cl)Cl)C(C)C", "Potency": "inactive"}
{"compound": "ClC1C(Cl)C(Cl)C(Cl)C(Cl)C1Cl", "note": "(configuration not stated)", "Potency": "inactive"}
{"compound": "CCOC(=O)C(C)OC(=O)c1cc(Oc2ccc(C(F)(F)F)cc2Cl)ccc1[N+](=O)[O-]", "note": "(configuration not stated)", "Potency": "inactive"}
{"compound": "COP(=S)(OC)Oc1cc(Cl)c(Cl)cc1Cl", "Potency": "inactive"}
{"compound": "O=Cc1ccco1", "Potency": "inactive"}
{"compound": "CCOc1cc(Oc2ccc(C(F)(F)F)cc2Cl)ccc1[N+](=O)[O-]", "Potency": "inactive"}
{"compound": "COC(=O)c1sccc1S(=O)(=O)NC(=O)Nc1nc(C)nc(OC)n1", "Potency": "inactive"}
{"compound": "CC(O)CCO", "note": "(configuration not stated)", "activation": "0.0301% [at 94.8 µM]"}
{"compound": "CCCCOCCOP(=O)(OCCOCCCC)OCCOCCCC", "Potency": "inactive"}
{"compound": "O=P(O)(O)CCCl", "activation": "1.29% [at 94.8 µM]"}
{"compound": "C1=Cc2cccc3cccc1c23", "Potency": "inactive"}
{"compound": "CC(C)C(=O)OCC(C)(C)C(OC(=O)C(C)C)C(C)C", "note": "(configuration not stated)", "Potency": "inactive"}
{"compound": "N#CC(Br)Br", "Potency": "inactive"}
{"compound": "c1ccc(-c2cccc(-c3ccccc3)c2)cc1", "Potency": "6.93 µM (active) and 4.86 µM (active)"}
{"compound": "N#CCCCl", "Potency": "inactive"}
{"compound": "CCCCCCCCOC(=O)c1ccccc1C(=O)OCCCCCCCC", "Potency": "inactive"}
{"compound": "CC1(C)C(C=C(Cl)Cl)C1C(=O)OC(C#N)c1cccc(Oc2ccccc2)c1", "note": "(configuration not stated)", "Potency": "inactive"}
{"compound": "CCCCC(CC)COC(=O)Cl", "note": "(configuration not stated)", "Potency": "inactive"}
{"compound": "CCCCCCCCCCCOC(=O)c1ccccc1C(=O)OCCCCCCCCCCC", "Potency": "inactive"}
